Our source for the inhibition values is PubChem BioAssay AID504357 (The Scripps Research Institute Molecular Screening Center, 2011).

The campaign covered roughly 340,000 compounds. About 700 (0.21%) were called active. The full list was thinned out, with actives kept by preference. A number with no mark means an inactive call. No stated cut-off is given here; in the data, active means inhibition above about 22% (passing the limit was not always enough); inactive means the rest.

The target in this assay is Mu-type opioid receptor (Homo sapiens) + Delta-type opioid receptor (Homo sapiens) (UniProt P35372+P41143). Nature of the assay: inverse agonists of MOR-DOR heterodimerization, primary screen, cell-based, luminescence (AID 504357).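 Further: 0% = cells with DMSO and 100% = wells without cells with DMSO.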 Conditions: cell-based MOR-DOR heterodimer luminescence, inverse agonism; at 9.3 µM; stronger effect = higher value.
Sequence of Mu-type opioid receptor (Homo sapiens) + Delta-type opioid receptor (Homo sapiens) (P35372 whole entry, looked up): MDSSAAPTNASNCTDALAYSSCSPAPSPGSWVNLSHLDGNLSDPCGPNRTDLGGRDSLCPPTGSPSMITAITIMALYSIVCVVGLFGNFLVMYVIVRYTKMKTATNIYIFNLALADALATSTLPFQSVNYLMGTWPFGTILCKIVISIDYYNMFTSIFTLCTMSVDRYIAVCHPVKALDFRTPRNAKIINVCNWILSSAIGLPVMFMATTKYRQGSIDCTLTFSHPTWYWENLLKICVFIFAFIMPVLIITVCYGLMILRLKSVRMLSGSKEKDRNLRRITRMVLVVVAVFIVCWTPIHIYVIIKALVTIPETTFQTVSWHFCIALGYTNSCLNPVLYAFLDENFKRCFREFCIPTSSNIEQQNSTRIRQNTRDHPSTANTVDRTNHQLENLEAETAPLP
Sequence of Mu-type opioid receptor (Homo sapiens) + Delta-type opioid receptor (Homo sapiens) (P41143 whole entry, looked up): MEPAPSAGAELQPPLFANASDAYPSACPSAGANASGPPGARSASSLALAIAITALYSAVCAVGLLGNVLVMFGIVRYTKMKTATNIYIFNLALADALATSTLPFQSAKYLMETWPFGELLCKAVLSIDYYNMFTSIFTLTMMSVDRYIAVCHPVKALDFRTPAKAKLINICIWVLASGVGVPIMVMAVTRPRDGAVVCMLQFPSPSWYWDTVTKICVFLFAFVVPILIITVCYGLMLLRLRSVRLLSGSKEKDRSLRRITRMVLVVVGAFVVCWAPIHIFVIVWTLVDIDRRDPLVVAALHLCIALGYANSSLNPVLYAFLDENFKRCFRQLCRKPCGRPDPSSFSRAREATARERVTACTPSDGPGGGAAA
Take `O=S(=O)(c1ccc(Br)cc1)n1ccc2ccccc21`: the inhibition (as a rule, the relative decrease from the control value, in per cent) is -60.1%.
Regarding `CCc1noc(C)c1C(=O)N1CCN(S(=O)(=O)c2cccc(C(F)(F)F)c2)CC1`, the inhibition was 9.18%.
For `CN(CC(=O)Nc1cccc2c1CCCC2)S(=O)(=O)c1ccc(Cl)cc1`, the inhibition was -0.65%.
To `Cc1ccc(CN(C(=O)c2sc3ccccc3c2Cl)C2CCS(=O)(=O)C2)cc1` (centres undefined) belongs -141%; to `Cc1ccccc1NC(=O)c1cc(S(=O)(=O)N2CCOCC2)cs1`, 4.89%.
With `CN(C)/C=C1\C=C(c2ccccc2)OC1=O`, the inhibition is 5.39%.
The value for `Cc1cc(Cl)c2oc(C(=O)N(C)C(C)c3ccccn3)c(C)c2c1` (centres undefined) was -14%.
To `Cc1ccc(S(=O)(=O)N2CCOCC2)cc1C(=O)NC(=S)N(Cc1ccccc1)C(C)C` belongs 20%.
The value for `CN(c1ccccc1)S(=O)(=O)c1cc(C(=O)N2CCN(c3ncccn3)CC2)ccc1Cl` was 2.36%.
For the molecule `Cc1ccc2nc(SCc3nnc(-c4ccccc4[N+](=O)[O-])o3)c(C#N)cc2c1`, the inhibition was 13%.
Regarding `O=S(=O)(NCc1ccccc1)c1ccc(S(=O)(=O)N2CCCC2)cc1`, the inhibition was 7.6%.
The value for `CCCNC(=O)N1CCN(C(=O)NCCC)CC1` was -0.22%.
To `CCc1c(Nc2ccccc2C)nc(N)[nH]c1=O` belongs 0.05%.
To `Cc1cccc(C2c3[nH]c4ccccc4c3CCN2C(=O)c2cc(-c3cccn3C)n[nH]2)n1` (centres undefined) belongs -17.1%.
As to `O=C(O)CCN1C(=O)CC2(CCCCC2)C1=O`, the inhibition was 14.8%.
To `CCc1cccc(C)c1NS(=O)(=O)c1cc(Br)cnc1N` belongs -50.1%; to `CC[C@]1(C(=O)OC)[C@H]2C(=O)N(Cc3ccccc3)C(=O)[C@H]2[C@H]2CN=C(SCc3ccc(Cl)cc3)N21`, -1.44%.
The value for `CCOC(=O)CN1C(=O)C(=O)c2cc(C)ccc21` was 40.6% (active).
The value for `COc1cc(/C=C/C(=O)N2CCc3ccccc3C2)cc(OC)c1OC` was 15.2%.
Consider `CC1CCCC(N2CCN(C(=O)c3ccc(F)cc3)CC2)C1` (centres undefined), for which the inhibition was 1.43%.
The value for `O=C(CCc1[nH]c2ccccc2c1Sc1ccccc1)N(CCO)CCO` was 8.56%.
To `COc1cc(NS(=O)(=O)c2ccc3ccccc3c2)c2ncccc2c1` belongs 38.6% (active); to `O=C(NC1CCCCCCC1)c1cccs1`, -15.7%; to `CN(C)/C=C1/Nc2ccccc2C1=O`, 34.7% (active).
The value for `NS(=O)(=O)c1ccc(N=Nc2c(O)[nH]c3ccc(Br)cc23)cc1` was 16.9%; that for `O=C(CN1C(=O)C2C3C=CC(C3)C2C1=O)NCC1COc2ccccc2O1` (centres undefined) was -16.6%; that for `CC(c1ccco1)N(C(=O)c1ccc(S(=O)(=O)N2CCCCC2)cc1)c1ccccn1` (centres undefined) was 13.7%.
In the case of `CN(C)CCn1c2c(c(SCC(=O)NCc3ccccc3)nc1=O)CCC2`, the inhibition is -0.58%.
The value for `C=CCN1C(=O)C(O)(CC(=O)c2ccccn2)c2ccccc21` (centres undefined) was 15.1%; that for `COC(=O)C1(CCSC)NC(c2ccc(OC)cc2OC)C2C(=O)N(c3cccc(C(C)=O)c3)C(=O)C21` (centres undefined) was 15.3%.
To `O=C(/C=C/c1ccc(Cl)cc1)NCCCn1ccnc1` belongs 1.46%; to `Cc1ccc(NC2(C#N)C(=O)Nc3ccccc32)cc1` (centres undefined), 63.2% (active); to `CN(CC(=O)O)C(=O)c1ccccc1`, 10.9%.
To `Cc1cccc(N(C)C(=O)c2cc(S(=O)(=O)N3CCCCC3)c[nH]2)c1` belongs -2.65%; to `COc1ccc(N2CC(NS(=O)(=O)c3ccc4ccccc4c3)CC2=O)cc1` (centres undefined), 7.42%.
In the case of `N#CC1=C(N)C(C#N)(C#N)[C@H](c2ccsc2)[C@H]2COCC=C12`, the inhibition is 25.7% (active).
To `COc1ccc(NC(=O)CCn2ccnc2)c(OC)c1` belongs 9.95%.
Turning to `CN(c1ccccc1)S(=O)(=O)c1ccc(NC(=O)COc2ccccc2)cc1`, the inhibition was 31.1% (active).
Take `Oc1[nH]c2ccccc2c1N=Nc1c(F)c(F)c(F)c(F)c1F`: the inhibition is 13.1%.
Turning to `CCc1c(C)sc(NC(=O)OC)c1C(=O)N1CCOCC1`, the inhibition was 5.54%.
The value for `CCOC(=O)c1c(-n2cnnn2)sc(C)c1C` was 18.6%; that for `COC(=O)Cc1ccc(NC(=S)NCc2ccccc2)cc1` was 5.98%; that for `COc1ccc(-n2c(O)c(C=NCC(c3ccco3)N3CCCC3)c3ccccc3c2=O)cc1OC` (centres undefined) was 12.1%.
Consider `COc1cc(C(=O)OCC(=O)N(CC(C)C)C2CCS(=O)(=O)C2)ccc1OCC(C)C` (centres undefined), for which the inhibition was 12.3%.
The value for `COc1ccc(NC(=O)c2cccc3c2C(=O)N(CC2CCCO2)C3)cc1OC` (centres undefined) was 16.3%; that for `CCn1cc(CCC(=O)NCc2ccc(F)cc2)c2ccccc21` was -13.5%; that for `Cc1cccc(N=Nc2c(O)[nH]c3ccc(F)cc23)c1` was 33% (active).
To `Cc1nccn1CCC1CCCCN1C(=O)CCc1nnc(-c2ccsc2)o1` (centres undefined) belongs 11.7%; to `COC(=O)c1cc2occc2n1Cc1nc(-c2ccccc2C)oc1C`, -3.9%; to `COC(=O)C1=C(C(=O)OC)[C@@H]2N(C)c3ccccc3[C@@]23C[C@@H](C(=O)OC)N(C(=O)c2ccco2)C3=N1`, 7.48%.
In the case of `CC(C)(C)c1nnc(NC(=O)C2c3ccccc3Oc3ccccc32)s1`, the inhibition is -37%.
In the case of `C=CCn1c(C(C)NC(=O)CC)nc2ccccc21` (centres undefined), the inhibition is 18%.
To `O=C(Cc1c(Cl)cccc1Cl)NC1CC1` belongs 1.58%; to `CSCCC(NC(=O)COc1ccccc1)C(=O)OCC(=O)c1cc2ccccc2o1` (centres undefined), 68.4% (active); to `Cc1ccc2c(c1)C(O)(CC(=O)c1cccc(-n3cccc3)c1)C(=O)N2` (centres undefined), 17.9%.
The value for `CCOC(=O)N1CCN(C(=O)c2ccccc2N(Cc2ccccc2)S(=O)(=O)c2ccc(OC)cc2)CC1` was -2.13%; that for `Cc1ccsc1C(=O)NCCc1ccco1` was 7.66%.
To `CC(NC(=O)c1ccccc1)C(=O)Nc1ccccc1` (centres undefined) belongs 19.2%; to `COC(=O)c1scc(C)c1NC(=O)CSc1ccc(Cl)cc1`, 0.66%.
`Oc1ccc(N=Nc2nccs2)c(O)c1`: the inhibition is 37.2% (active).
With `CC(C)NC(=O)CSc1nnc(COc2ccccc2Cl)o1`, the inhibition is 16.3%.
The value for `O=C1C(=O)N(CC2COc3ccccc3O2)c2ccccc21` (centres undefined) was 35.1% (active); that for `CC(c1cccnc1)N(CCN(C)C)C(=O)Nc1ccc(Cl)c(Cl)c1` (centres undefined) was -197%.
The value for `Cc1cc(/C=C2/SC(=O)N(CC(=O)OC(C)C)C2=O)c(C)n1C` was 5.02%.
